# TGFb inhibitor – blocks TGF-b signaling | HepG2 CAGA-GFP TGF-b/SMAD3 reporter, GFP fluorescence, 18 h; TGF-beta stimulated, 500 pg/mL final | AID 588855 | 1.2% of 410,000 active | Potency, µM (titrated, usually from 46.1 µM), for inactives: at the top dose activity, negative = inhibition, actives largely listed as inhibitors; note: potency is the fitted concentration of half-maximal effect; % is set by controls: 0 for no effect and ±100 for the full control effect; nearly all actives have a fitted effect of over 65% in size
#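 HEPG2 CAGA-GFP, 1000 cells/well; 2 h settle, 37 C; cpd via pin tool; TGF-b 500 pg/mL final; 18 h, 37 C; GFP imaging ex488/em500-530; %Activity normalised to -TGF-b and +DMSO controls; CRC fit, curve class.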
# HepG2 viability – counter-screen for TGF-b inhibitors: cytotoxicity in HepG2 cells | 0.76% of 410,000 active | Potency, µM (highest dose often 46.1 µM), inactives show at the top dose activity change, negative = cytotoxicity, actives largely listed as cytotoxic | HepG2 CAGA-GFP viability, ATP luminescence, 18 h; note: potency is the fitted concentration of half-maximal effect
#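 CellTiter-Glo luminescence gave cytotoxicity after 18 hours at 37 degrees C. The cells were HepG2 CAGA-GFP in 1% FBS DMEM, stimulated with 500 pg/mL TGF-beta after compound addition. %Activity was normalised to no-cell wells (complete cell-killing) and DMSO (no toxicity), and curves were fitted and classified.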
# TDP1 cell CPT – DT40-hTDP1 cell growth loss with CPT; Potency, µM (series often up to 46.2 µM), without a hit: top-dose activity change, negative = growth inhibition, usual class: inhibitors; 12% of 420,000 active; chicken DT40 Tdp1-/-;hTDP1 cells + 20 nM CPT, ATP luminescence, 48 h; note: potency is the fitted concentration of half-maximal effect; % is set by controls: 0 for no effect and ±100 for the full control effect; nearly all actives have a fitted effect of over 55% in size
#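 Cell growth measured by CellTiter-Glo luminescence after a minimum 48 h, 37 C compound exposure with 20 nM CPT in Tdp1-knockout DT40 cells stably expressing hTDP1, seeded 400/well; qHTS titration format.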
# TDP1 inh – TDP1 (human) enzyme inhibition | Q9NUW8 | recombinant TDP1, AlphaScreen DNA substrate cleavage | Potency, µM (series often up to 130 µM), without a hit: at the top dose activity change, negative = inhibition, hits mostly inhibitors | 0.28% of 350,000 active; note: potency is the fitted concentration of half-maximal effect; % is set by controls: 0 for no effect and ±100 for the full control effect; nearly all actives have a fitted effect of over 40% in size
# Target sequence (Q9NUW8 whole entry, looked up): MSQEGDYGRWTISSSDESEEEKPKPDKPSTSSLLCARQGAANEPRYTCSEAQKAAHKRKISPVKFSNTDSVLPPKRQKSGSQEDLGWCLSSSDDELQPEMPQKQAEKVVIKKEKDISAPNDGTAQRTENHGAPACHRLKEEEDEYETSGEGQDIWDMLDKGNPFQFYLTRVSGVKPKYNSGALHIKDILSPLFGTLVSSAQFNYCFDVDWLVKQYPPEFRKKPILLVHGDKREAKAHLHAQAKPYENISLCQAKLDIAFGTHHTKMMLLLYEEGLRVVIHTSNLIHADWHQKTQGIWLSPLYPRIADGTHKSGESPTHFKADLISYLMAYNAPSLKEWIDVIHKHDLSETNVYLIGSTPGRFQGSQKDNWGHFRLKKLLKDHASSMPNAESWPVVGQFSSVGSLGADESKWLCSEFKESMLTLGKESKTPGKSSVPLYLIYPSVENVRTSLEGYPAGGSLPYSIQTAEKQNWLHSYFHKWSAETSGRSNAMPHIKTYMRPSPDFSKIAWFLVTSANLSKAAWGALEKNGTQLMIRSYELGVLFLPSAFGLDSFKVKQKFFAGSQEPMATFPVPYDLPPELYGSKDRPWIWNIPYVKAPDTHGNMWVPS
#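 Signal: AlphaScreen proximity between streptavidin donor and anti-FITC acceptor beads on intact substrate. Reaction: Tdp1 1 nM, substrate 15 nM final, 5 min RT after 15 min compound preincubation.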
# IL-1B inflam inh – inhibitors of inflammasome signaling (IL-1 beta secretion) | THP-1 LPS/ATP IL-1B secretion, AlphaLISA, 16 h; stronger effect = lower value | activity change, % at 57.5 µM | 4.7% of 360,000 active | AID 743279; in the data active = activity change below about -50%; inconclusive = mostly about -30% to -49%; note: % is set by controls: 0 for no effect and ±100 for the full control effect
#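 THP-1 cells pretreated 1 hr with compounds (up to 57.5 uM final), then stimulated with LPS (250 ng/mL final) plus ATP (1.25 mM final); secreted IL-1B measured by AlphaLISA after 16 hr, decreased signal indicating inhibition.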
# TDP1 cell noCPT – qHTS for Inhibitors of human tyrosyl-DNA phosphodiesterase 1 (TDP1): qHTS in cells in absence of CPT; DT40 Tdp1-/- hTDP1 cells, no CPT, ATP luminescence, 48 h; Potency, µM (highest dose often 46.2 µM), for inactives: at the highest dose activity change, negative = growth inhibition, most hits filed as inhibitors; 15% of 420,000 active; AID 686978, 2013; note: potency is the fitted concentration of half-maximal effect; % is set by controls: 0 for no effect and ±100 for the full control effect; nearly all actives have a fitted effect of over 55% in size
#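 Readout: luminescence from CellTiter-Glo after 30 min in the dark at RT. Cells: DT40 Tdp1-/- with stable hTDP1, 400/well. Exposure: compounds alone, ≥48 hr, 37 °C.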
# Starred values were filed as active, the others as inactive; u = inconclusive; x = no result shown; [ ] = dose if it differs, or a comment. The list is not random: actives were taken first. Their share in the collection is about 18%. Unless noted, calls come from the whole dose curve; as a rule, active = well fitted curve in the direction sought with a large enough effect; inconclusive = small, poorly fitted or top-dose-only effect, or another doubt; inactive = no such curve, though single readings can be large; an effect the other way counts as inactive or inconclusive.
SMILES,TGFb inhibitor,HepG2 viability,TDP1 cell CPT,TDP1 inh,IL-1B inflam inh,TDP1 cell noCPT
Cc1cc(Nc2nc3ccccc3c3nnc(C)n23)ccc1Br,-14.1%,-17.0%,u,0.0%,x,18.4µM*
O=C1CCc2cc(S(=O)(=O)Nc3ccc4ncccc4c3)ccc2N1,x,x,x,2.8%,x,x
O=C(c1cnccn1)N1CCC[C@@]2(CCN(Cc3cc(C(F)(F)F)cc(C(F)(F)F)c3)C2)C1,x,x,3.2%,x,x,u
C=CCC1C=C(Cc2ccccc2)CC(CC=C)N1 (configuration not stated),-5.4%,-33.8%,18.4µM*,7.0%,-3.3,23.1µM*
COc1ccc2nc(NC(=O)C3CCCN(S(=O)(=O)c4cccc5nonc45)C3)sc2c1 (configuration not stated),3.4%,-28.0%,u,9.8%,-52.7*,u
C#CCCOC(=O)N1C2=NC(C(=O)OC)=C(C(=O)OC)[C@@H]3N(Cc4ccccc4)c4ccccc4[C@]23C[C@H]1C(=O)OC,u,-30.3%,16.4µM*,8.3%[12.3 µM],-29.8,u
CS(=O)(=O)N1CCC2(CCN(C(=O)Nc3cccc(C#N)c3)CC2)CC1,x,x,-2.0%,x,x,-23.2%
COC(=O)c1cc(C(=O)NCc2ccc3c(c2)OCO3)cc([N+](=O)[O-])c1,8.3%,1.5%,20.8%,x,-55.2*,-25.8%
O=C(c1cc(-c2ccccc2)n[nH]1)N1CCN(S(=O)(=O)c2ccccc2)CC1,10.1%,-10.7%,u,x,-28.9,u
CC(C)(C)OC(=O)N1CCC(c2c(C(=O)N3CCN(C(=O)c4ccco4)CC3)cnn2-c2ccccc2Cl)CC1,0.2%,-14.7%,-27.3%,1.1%,x,u
CCCCC[C@H](C)N1C[C@H](COCc2ccccc2)Oc2cc(N3CCC[C@H]3CO)ccc2S1(=O)=O,x,x,u,x,-55.3*,20.6µM*
O=C(OCc1cn([C@H]2CN(CC3CCCCC3)[C@@H](c3ccc(Cl)cc3)C[C@@H]2O)nn1)c1ccccc1,17.8µM*,12.6µM*,u,x,-4.5,16.4µM*
Cc1ccc2nc(NC(=O)c3cccs3)sc2c1,-5.0%,-50.7%,-23.4%,2.1%,5.3,-7.9%
CCOc1ccc(Br)cc1CNc1ccc2c(c1)OCCO2,17.8%,-11.0%,-5.2%,11.0%,u,-3.9%
Nc1c(C(=O)NCCc2ccc(Cl)cc2)sc2ccc(S(=O)(=O)N3CCCCC3)cc12,x,x,x,4.2%,x,x
COc1ccc(C2NN=C(c3ccc(C)cc3)S2)cc1 (configuration not stated),-8.1%,-4.3%,-28.3%,x,-22.7,u
COc1ccccc1N1CCN(Cc2cnc3ccc(Cl)cn23)CC1,21.5%,-4.8%,23.1µM*,x,22.4,13µM*
O=C(COc1ccc(S(=O)(=O)N2CCCC2)cc1)N1CCN(c2ccccc2F)CC1,10.9%,4.1%,u,5.1%,28.9,u
Cc1cccc(NC(=S)NCCc2ccccc2)c1C,-13.1%,-40.8%,25.9µM*,x,-21.0,u
Cc1ccc(S(=O)(=O)N2CCc3cc(C(=O)Nc4ccc(C(F)(F)F)cc4)ccc32)cc1,23.6%,-20.5%,u,4.7%,x,u
Cc1ccc(NC(=S)NC(=O)/C=C/c2ccco2)c(O)c1,0.3%,-13.6%,-11.3%,5.5%,-8.6,u
CCOC(=O)C(C(=O)OCC)C(Nc1cccc(Br)c1)c1ccccc1 (configuration not stated),0.0%,-56.6%,14.6µM*,2.0%,-68.4*,u
CCc1nc2ccc(C(=O)NCc3cccs3)cn2c1N(CC)CCN(C)C,2.9%,0.9%,-22.9%,x,-21.8,1.3%
COC(=O)C1CCN(C(c2ccccc2)c2sc3nc(-c4ccco4)nn3c2O)CC1 (configuration not stated),-21.2%,-7.5%,9.1%,2.6%,x,-15.1%
N#Cc1cccc(NC(=O)c2cc3c(s2)-c2ccc(Cl)cc2SC3)c1,u,-36.8%,25.9µM*,-5.1%,x,23.1µM*
SMILES,TGFb inhibitor,HepG2 viability,TDP1 cell CPT,TDP1 inh,IL-1B inflam inh,TDP1 cell noCPT
CC[N+]1(CC(=O)c2ccc(Br)cc2)CCCCC1,-5.0%,-19.8%,-30.9%,x,x,-23.8%
CCOc1ccc(NS(=O)(=O)c2ccc3c(c2)n(C)c(=O)n3C)cc1,15.1%,-9.2%,u,x,12.9,u
Cc1cccc(NC(=S)Nc2cccc(C)n2)n1,-23.2%,-12.5%,u,-5.5%,30.7,5.17µM*
O=C(CSc1nc(-c2ccccc2)c(-c2ccccc2)o1)NCCCO,-8.6%,-21.6%,21.1%,6.6%,24.0,-21.3%
CCOC(=O)c1cc(CC)sc1NC(=O)c1cc(OC)c(OC)c(OC)c1,31.1%,5.9%,u,0.0%,-15.8,17.8µM*
NC1=NC(=O)/C(=C\c2cccnc2)S1,u,7.5%,u,5.3%,-11.2,-23.8%
COc1cc(C(C(=O)NC2CCCCC2)N(C(=O)Cc2c[nH]c3ccccc23)c2ccc(C)cc2)cc(OC)c1OC (configuration not stated),u,-11.8%,23.1µM*,3.4%,-16.3,25.9µM*
CC(=O)NCCn1c(SCc2ccccc2F)nc2ccccc2c1=O,-24.3%,-20.1%,16.4µM*,7.1%,8.1,20.6µM*
O=C1CC(NS(=O)(=O)c2ccccc2F)CN1c1ccc2c(c1)OCCO2 (configuration not stated),-3.9%,6.8%,-2.3%,x,6.3,-9.4%
Cc1cccc(N=C2NC(=O)/C(=C/c3cccn3C)S2)c1,u,-20.9%,u,10.3%,6.5,18.4µM*
O=[N+]([O-])c1cccc(-c2csc(Nc3ccccc3)n2)c1,u,3.1%,u,10.8%,-104.9*,29.1µM*
COc1cccc(C(=O)Nc2ccccc2N2CCCC2)c1,u,2.4%,18.4µM*,2.3%,-17.5,u
COc1ccc(OC)c2c(C)ccnc12,7.94µM*,12.6µM*,u,x,x,u
Cc1ccsc1CCN1C(=O)N(c2ccccc2)C(=O)C1CC(=O)Nc1ccc(Cl)cc1 (configuration not stated),u,-31.8%,25.9µM*,-3.8%,x,u
COC(=O)c1ccc2c(=O)n(Cc3ccco3)c(SCC(=O)Nc3ccc(C)c(Cl)c3)nc2c1,8.9%,1.0%,10.3µM*,1.0%,18.4,20.6µM*
CCCC[C@@H](C=O)NC(=O)[C@H](CC(C)C)NC(=O)[C@H](CC(C)C)NC(C)=O,x,x,1.26µM*,8.5%,x,1.13µM*

# Source: PubChem (National Center for Advancing Translational Sciences (NCATS))
